Laboratory results from PubChem BioAssay (Tox21).
Inconclusive results are not listed. Activity calls are given as the source filed them. The call rests on the fitted dose curve; in most records, active means well fitted cell-killing curve with a large enough effect in the repeat runs; inconclusive means weak or mixed curves; inactive means flat fitted curve, though single readings scatter.

Test: qHTS RealTime-Glo MT Cell Viability Assay in HepG2 cells - 16 hour (AID 1224885); further: nearly all actives have a fitted effect of over 50% in size
Conditions: RealTime-Glo luminescence; series mostly up to 76.8 µM; activity change, negative = cytotoxic: at the top concentration
From the text: U.S. Tox21 Program National Center for Advancing Translational Sciences [NCATS] NIH Chemical Genomics Center [NCGC] U.S. Environmental Protection Agency [EPA] National Institutes of Environmental Health Sciences [NIEHS] National Toxicology Program [NTP] U.S. Food and Drug Administration [FDA] Tox21 Assay Overview: Measure of cell viability is critical in the cell-base assay. Analysis of cell viability is necessary for the characterization of cell responses to cytotoxic drugs and environmental stress. A RealTime-Glo MT Cell Viability Assay to monitor cell viability in real time of continues cell culture during 40 hours of compound treatment was used to screen Tox21 10K library compounds in HepG2 cells. The RealTime-Glo MT Cell Viability Assay is a nonlytic, homogeneous, bioluminescent method to measure cell viability in real time using a simple, plate-based method. The assay involves adding NanoLuc luciferase and a cell-permeant prosubstrate to cells in culture. Viable cells reduce the proprietary prosubstrate to generate a substrate for NanoLuc luciferase. This substrate diffuses from cells into the surrounding culture medium, where it is rapidly used by the NanoLuc Enzyme to produce a luminescent signal. The signal correlates with the number of viable cells, making the assay well suited for cytotoxicity studies.
Tox21 Assay Protocol Summary: The mixture of HepG2 cell suspension and reagents were dispensed at 600cells/6 ul/well in 1536-well tissue culture treated black solid bottom plates using a Multidrop dispenser. After the assay plates were incubated at a 37 C/5% CO2 incubator for 5 hours, 23 nL of compounds dissolved in DMSO, positive and negative controls was transferred to the assay plate by a pintool work station. The plates were incubated at 37 C for 40 hours. The luminescence intensity were measured at 0h, 8h, 16h, 24h, 32h and 40h time points using ViewLux plate reader during compound treatment.
On the % scale 0 is the no-effect control and ±100 the full control effect.

SMILES	activity change, negative = cytotoxic
COc1ccccc1N1CCN(CCCNc2cc(=O)n(C)c(=O)n2C)CC1	2% [at 35.3 µM] (inactive)
Nc1cccc(S(=O)(=O)O)c1	-0.149% (inactive)
OCC(CBr)(CBr)CBr	-5.24% (inactive)
CCCOc1ccc2c(c1)CC[C@@H]1[C@@H]2CC[C@]2(C)C(OC)CC[C@@H]12 (stereo not given in full)	-0.47% [at 35.3 µM] (inactive)
Cc1ccc(C)c(N)c1	0.599% (inactive)
CC(=O)OC(C)OC(C)=O	1.26% (inactive)
c1ccc(CN(CC2=NCCN2)c2ccccc2)cc1	-3.69% [at 35.3 µM] (inactive)
COC(=O)c1ccc2cc(C(=O)OC)ccc2c1	3.7% [at 15.8 µM] (inactive)
CCNCCO	3.95% (inactive)
CC1=NN(c2cc(Cl)c(S(=O)(=O)O)cc2Cl)C(=O)C1N=Nc1ccc(S(=O)(=O)O)cc1 (stereo not given)	-6.86% (inactive)
CN1CCN(N)CC1	0.88% [at 35.3 µM] (inactive)
CN(C)Cc1ccccc1	-1.3% (inactive)
Cc1c[nH]c(=S)[nH]c1=O	-0.33% (inactive)
NC(=O)Cc1cccc(C(=O)c2ccccc2)c1N	-1.74% [at 35.3 µM] (inactive)
O=C1C=CC(=O)O1	2.09% (inactive)
COC(C)CCO (stereo not given)	4.25% (inactive)
C/C(=N\O)[C@@H](C)NCC(C)(C)CN[C@H](C)/C(C)=N/O	6.02% [at 35.3 µM] (inactive)
CCOC(=O)C1CC(=O)C(=C(O)C2CC2)C(=O)C1 (stereo not given)	0.07% (inactive)
Cc1cccc(C)c1NC(=O)CN1CCCCCC1	-0.302% [at 35.3 µM] (inactive)
CCC(=O)c1ccc2c(c1)N(CCCN(C)C)c1ccccc1S2	-17.9% [at 35.3 µM] (inactive)

SMILES	activity change, negative = cytotoxic
CCOC(=O)NCCC[Si](OCC)(OCC)OCC	0.569% (inactive)
COC(=O)C(C)O (stereo not given)	-0.138% (inactive)
CCN(CCCc1ccccc1)CCCc1ccccc1	-10.2% [at 35.3 µM] (inactive)
CCOC(=O)c1ccccc1O	1.27% [at 35.3 µM] (inactive)
Cc1nc(-c2ccccn2)ncc1C(=O)Nn1cc(C)c2cc(F)ccc21	-21.2% (inactive)
CC(C)O	0.579% (inactive)
Cc1nnc(SCC2=C(C(=O)O)N3C(=O)[C@@H](NC(=O)Cn4cnnn4)[C@H]3SC2)s1	1.75% [at 35.3 µM] (inactive)
Cc1ccccc1C(=O)Nc1ccc(C(=O)N2CCCC(O)c3cc(Cl)ccc32)c(C)c1 (stereo not given)	-18.7% [at 35.3 µM] (inactive)
O=c1[nH]c(=O)n([C@H]2C[C@H](O)[C@@H](CO)O2)cc1C(F)(F)F	4.43% [at 35.3 µM] (inactive)
COc1ccc(S(=O)(=O)Nc2nnc(CC(C)C)s2)cc1	0.836% [at 35.3 µM] (inactive)
Cc1ccc(C=O)s1	1.04% (inactive)
CC(C)Nc1nc(N)nc(Cl)n1	4.12% (inactive)
C=C(C)C(=O)OCCOP(=O)(O)O	0.911% (inactive)
CC1=C2[C@H](/C=C(\C)C(=O)O)CC[C@@H](C)[C@H]2CC1	-2.43% (inactive)
NC1=NCC2c3ccccc3Cc3ccccc3N12 (stereo not given)	-26.4% [at 35.3 µM] (inactive)
Oc1ccccc1F	3.12% (inactive)
Cc1cc(S(=O)(=O)O)c(N)cc1Cl	0.63% (inactive)
N#CSCC(=O)O	4.31% [at 35.3 µM] (inactive)
CCCCC1CCC(=O)O1 (stereo not given)	0.513% (inactive)
CC1CN(c2ccccc2)NC1=O (stereo not given)	3.68% (inactive)
